Experimental findings from PubChem BioAssay (NCI) are described below.

SMILES strings stand for the structures. About 83,000 compounds went through this panel and 20% of them were active in at least one assay; those are over-represented in the sample as a whole.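 Plates (96-well) were seeded with cells, treated with compound at one concentration, and incubated for 48 hours before percent growth was determined.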 Unmarked numbers belong to inactive results. Calls of active or inactive are those of the source. Rule for the calls: active = growth percent below 10; inactive = the rest.

Experiment in all cases: NCI-60 one-dose screen, 48 h (100 = growth as untreated, 0 = no growth, -100 = all killed)
For assay [1], the system named is NCI-H23 lung. Conditions: 10 µM unless noted.
For assay [2], the system named is NCI-H226 lung. Conditions: 10 µM unless noted.
Assay [3] relates to NCI-H322M lung. Conditions: 10 µM unless noted.
The test system of assay [4] is HOP-92 NSCLC. As to conditions: 10 µM.
In assay [5] the test system is NCI-H522 lung. Conditions: 10 µM.
Assay [6] relates to A549/ATCC NSCLC. Conditions: 10 µM unless noted.
For assay [7], the system named is 786-0 renal. As to conditions: 10 µM unless noted.
Assay [8] has as its system COLO 205 colon. As to conditions: 10 µM unless noted.
Assay [9] concerns DU-145 prostate. As to conditions: 10 µM unless noted.
Assay [10] deals with K-562 leukemia. Conditions: 10 µM unless noted.
In assay [11] the test system is MALME-3M melanoma. As to conditions: 10 µM unless noted.
The test system of assay [12] is MDA-MB-231 breast. As to conditions: 10 µM unless noted.
Assay [13] concerns RXF 393 renal. Conditions: 10 µM unless noted.
Assay [14] deals with SF-268 CNS. Conditions: 10 µM unless noted.
Assay [15] deals with SF-295 CNS. As to conditions: 10 µM unless noted.
Assay [16] relates to SF-539 CNS. As to conditions: 10 µM unless noted.
Assay [17] concerns UACC-257 melanoma. Conditions: 10 µM unless noted.
The subject of assay [18] is M14 melanoma. Conditions: 10 µM unless noted.

As to `CC(=O)Nc1nc(C)c(C(=O)N/N=C/c2cccs2)s1`, the growth was 103% in [1]; 86.9% in assay [2]; 111% in assay [3]; 42.6% in [4]; 94.8% in assay [5]; 101% in assay [6]. Moreover, the growth in assay [7] was 94.3%; in assay [8], 101%; in assay [9], 115%; in [10] it was 108%; in assay [11] it was 117%; in assay [12], 89.3%. For the same compound, the growth in assay [13] was 113%; in assay [14], 97%; in [15] it was 96.2%; in assay [16], 99.3%; in assay [17], 109%; in [18], 95.7%.
Take `COc1ccc(CN2C(=O)/C(=C\C(=O)c3ccc(OCCN4CCCC4)cc3)c3ccccc32)cc1`: the growth in [1] is 83.8%; in assay [2], 87.8%; in assay [3], 97.6%; in assay [4] it was 54.4%; in assay [5], 31.9%; in assay [6] it was 97.2%. The growth in assay [7] was 85.7%; in [8], 83.9%; in assay [9], 71.9%; in [10], -25.9% (active); in [12] it was 93%; in [13], 65.2%. Further, the growth in assay [14] was 84.3%; in [15], 93.9%; in [16] it was 86.6%; in [17] it was 105%; in assay [18] it was 79.6%.
Consider `CCCCCCNC(=O)Oc1ccc(/C(=C(/C)Cc2ccc(OC)cc2)c2ccc(OCCN3CCCCC3)cc2)cc1`, for which the growth was 90.9% in assay [1]; 92% in assay [2]; 89.5% in [3]; 85.6% in assay [5]; 77.6% in assay [6]; 78.5% in [7]. Besides, the growth in assay [8] is 79.4%; in [9], 98.9%; in assay [10] it was 36.8%; in [11], 101%; in assay [12] it was 84.5%; in assay [13] it was 84.4%. The growth in [14] was 81.9%; in assay [15] it was 105%; in [16], 91.8%; in [17], 88.9%; in assay [18], 84.6%.
With `O=C(N/N=C/c1ccccc1Cl)c1cccc2ccccc12`, the growth in [1] is 97.9%; in [2], 99.7%; in assay [3], 108%; in [4], 94.8%; in [5], 84.5%; in assay [6], 97.5%. Besides, the growth in assay [7] was 105%; in assay [8] it was 114%; in assay [9] it was 115%; in assay [10] it was 93.7%; in assay [11], 97.9%; in assay [12] it was 105%. Also, the growth in assay [13] was 110%; in assay [14], 104%; in assay [15], 99.7%; in assay [16], 108%; in assay [17], 111%; in [18] it was 106%.
Take `N=C(N)c1ccc(-c2ccc(-c3ccc(F)cc3)s2)cc1`: the growth in assay [1] was -91.8% (active); in [2] it was -77.3% (active); in [3], -91.2% (active); in [5], -58.9% (active); in assay [6] it was -74.2% (active); in assay [7], -82.1% (active). Further, the growth in assay [9] is -92.9% (active); in [10], -62.9% (active); in assay [11], -75.6% (active); in [12], -86.8% (active); in assay [13], -98.4% (active); in assay [14] it was -79.9% (active). Further, the growth in assay [15] was -94.1% (active); in [16], -95.4% (active); in [17], -79.5% (active); in assay [18], -83.1% (active).
For the compound `O=C1c2ccccc2CCc2ccccc21`, the growth is 100% in [1]; 100% in assay [2]; 92.7% in assay [3]; 78.7% in assay [4]; 86.4% in assay [5]; 98.5% in assay [6]. For the same compound, the growth in [7] was 109%; in assay [9] it was 104%; in assay [11] it was 98%; in [12], 96.8%; in assay [13] it was 101%; in [14], 96.5%. Further, the growth in assay [15] is 76.8%; in [16], 107%; in [17], 103%; in [18], 96.2%.
In the case of `COC(=O)C1CC(=O)N(C(=O)Nc2ccc(Cl)cc2Cl)C1` (centres undefined), the growth in assay [1] is 98.8%; in assay [2], 94.6%; in assay [3] it was 108%; in assay [4] it was 83.1%; in assay [5], 80.3%; in assay [6], 96.3%. Moreover, the growth was 92.4% in [7]; 114% in assay [9]; 92.8% in [10]; 108% in [11]; 95.3% in assay [12]; 120% in assay [13]. Also, the growth was 101% in assay [14]; 96.7% in assay [15]; 99.6% in [16]; 96.6% in assay [17]; 94.1% in [18].
With `CC(=O)Nc1ccc(CC#N)cc1Br`, the growth is 110% in [1]; 96.4% in assay [2]; 105% in assay [3]; 94% in [4]; 92.9% in assay [5]; 103% in [6]. The growth in [7] is 101%; in assay [8], 109%; in [9], 107%; in assay [10] it was 111%; in assay [11], 101%; in assay [12], 112%. Also, the growth in [14] is 106%; in [15], 105%; in assay [16], 103%; in assay [17], 103%; in assay [18] it was 105%.
`CCCCCCCCCCCCc1ccc([N+](CC)(CC)CC)cc1`: the growth is 17.6% in assay [1]; 59.3% in [2]; 88.5% in assay [3]; 40.9% in assay [4]; 33.8% in assay [5]; 61.1% in [6]. Also, the growth in [7] was 65.6%; in assay [8] it was 20.3%; in assay [9], 58.8%; in assay [10] it was 16.3%; in assay [11] it was -11.1% (active); in assay [12], 41.7%. Also, the growth in [13] was 45.8%; in [14] it was 47.8%; in assay [15], 48.9%; in [16], 58.7%; in assay [17], 13.6%; in assay [18], 32.5%.
